Reference: PubChem BioAssay (NCI)
About 83,000 compounds went through this panel and 20% of them were active in at least one assay; those are over-represented in the sample as a whole.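 Percent growth is the endpoint: 0 to 100 indicates growth inhibition (40 means 60% inhibition), 0 means no net growth, and negative values indicate cell death.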 Values without a mark were called inactive. Calls of active or inactive are those of the source. The calls were made as follows: active = growth percent below 10; inactive = the rest.

Columns and labels:
Test in all cases: NCI-60 one-dose screen, 48 h (100 = growth as untreated, 0 = no growth, -100 = all killed)
Conditions in all cases: 10 µM
DU-145 prostate = tested on: DU-145 prostate
K-562 leukemia = tested on: K-562 leukemia
MALME-3M melanoma = tested on: MALME-3M melanoma
MDA-MB-231 breast = tested on: MDA-MB-231 breast
RXF 393 renal = tested on: RXF 393 renal
SF-268 CNS = tested on: SF-268 CNS
SF-295 CNS = tested on: SF-295 CNS
SF-539 CNS = tested on: SF-539 CNS
UACC-257 melanoma = tested on: UACC-257 melanoma
M14 melanoma = tested on: M14 melanoma

| SMILES | growth (DU-145 prostate) | growth (K-562 leukemia) | growth (MALME-3M melanoma) | growth (MDA-MB-231 breast) | growth (RXF 393 renal) | growth (SF-268 CNS) | growth (SF-295 CNS) | growth (SF-539 CNS) | growth (UACC-257 melanoma) | growth (M14 melanoma) |
| --- | --- | --- | --- | --- | --- | --- | --- | --- | --- | --- |
| O=C(Nc1ccc(I)cc1)Nc1nc2ccc([N+](=O)[O-])cc2s1 | -100% (active) | -82.8% (active) | -99.7% (active) | -100% (active) | -95.1% (active) | -83.7% (active) | -95.4% (active) | -99.7% (active) | -91% (active) | -100% (active) |
| COc1ccccc1[C@H]1C(C(=O)c2ccc(O)cc2)C2(N[C@@H]1c1ccccc1)C(=O)Nc1ccc(Br)cc12 (stereo not given in full) | 56% | 23.1% | 66.3% | 32.9% | 13.5% | 53.1% | 27.9% | 51.8% | 56.1% | 51.6% |
| O=c1cc(-c2ccccc2)oc2cc(OCCCCNCc3ccccc3)cc(O)c12 | 27.6% | -17.6% (active) | -92.6% (active) | -12.4% (active) | -79.8% (active) | 43.6% | -93.5% (active) | -96.2% (active) | -35.6% (active) | -75.9% (active) |
| O=c1cc(-c2ccccc2)oc2cc(OCCCNCc3ccccc3)cc(O)c12 | 13.2% | -20.1% (active) | -94.3% (active) | -43.1% (active) | -56.7% (active) | 25.2% | -81.8% (active) | -97.3% (active) | -69.7% (active) | -76% (active) |
| COc1ccc(C(=O)Nc2sc3c(c2C#N)CCC(=O)C3)cc1C(F)(F)F | 25.3% | 3.54% (active) | -52.3% (active) | -50.8% (active) | -41.9% (active) | 26.8% | -15.4% (active) | -82.7% (active) | -15.8% (active) | -16.8% (active) |
| CC1=C(C(=O)OC(C)C)C(c2ccc(O)cc2)NC(=S)N1 (stereo not given) | 100% | 95.2% | 105% | 100% | 97.3% | 111% | 96.6% | 98.2% | 121% | 97% |
| O=C(c1ccc(Cl)cc1)C1[C@H](c2ccccc2Br)[C@@H](c2ccccc2)NC12C(=O)Nc1ccccc12 (stereo not given in full) | 17.6% | 3.71% (active) | 39.6% | 8.15% (active) | -12.6% (active) | 27.9% | 12.9% | 13.5% | 33.8% | 17.1% |
| Cc1nc(Nc2nc(C)c3ccc(OCCN4CCOCC4)cc3n2)[nH]c(=O)c1C | 14.9% | 14.1% | -69.8% (active) | -67.1% (active) | -78% (active) | 9.74% (active) | -29.3% (active) | -61.7% (active) | -14.9% (active) | 18% |
| COc1cc(-c2nc3cc(Cl)c(Cl)cc3[nH]2)ccc1OCc1nnc(-c2ccc(Br)cc2)o1 | 47.2% | 6.47% (active) | -78.2% (active) | -38.9% (active) | -77.7% (active) | 38.6% | -46.1% (active) | -92.4% (active) | 4.56% (active) | -9.79% (active) |
| Nc1nnc(-c2c[nH]c3ncccc23)c(-c2c[nH]c3ccc(Br)cc23)n1 | 62.4% | 32.9% | 46.8% | 41.6% | 45.4% | 51.8% | 41.9% | 37.2% | 82.1% | 50.3% |
| O=C1Nc2cc(-c3ccc(NC(=O)c4cccc([N+](=O)[O-])c4)cc3)ccc2/C1=C/c1ccc[nH]1 | 67.7% | 93.7% | 98.7% | 86.6% | 83.7% | 98.4% | 83.5% | 89.2% | 97.1% | 102% |
| O=C1NC(=NC23CC4CC(CC(C4)C2)C3)N/C1=C\c1ccc2ncsc2c1 | 6.29% (active) | 10.5% | 2.66% (active) | -8.83% (active) | -63.6% (active) | -11.5% (active) | 13% | -23.9% (active) | 26.7% | 42% |
| Cc1ccc([N+](=O)[O-])c(C(=O)Nc2ccc(-c3ccc4c(c3)NC(=O)/C4=C\c3ccc[nH]3)cc2)c1 | 10.5% | 28% | 55.5% | 55.1% | 87.4% | 14.2% | -65.3% (active) | 73.7% | 81.4% | 34.2% |
| C/C(=C\CSc1ccccc1C(=O)O)CCCC(C)CCCC(C)CCCC(C)C (stereo not given) | 67.1% | 36.2% | 86.4% | 75.9% | 87.8% | 51.5% | 40.6% | 61.1% | 80.7% | 60% |
| O=C(Nc1cc(Cl)cc(Cl)c1)Nc1cc(Cl)cc(Cl)c1 | 15.2% | -25.5% (active) | -40.5% (active) | -65.6% (active) | -15.1% (active) | 9.6% (active) | -47.9% (active) | -46.2% (active) | -29.7% (active) | -77.9% (active) |
| CC1=N/C(=C\c2ccc(N(C)C)cc2)C(=O)N1CCc1ccc(S(N)(=O)=O)cc1 | 112% | 90.6% | 93.4% | 96.4% | 88.9% | 102% | 99.7% | 98% | 87.1% | 97.3% |
| NS(=O)(=O)c1ccc(N=Nc2c(O)n(CC(=O)Nc3ccccc3Br)c3ccccc23)cc1 | 34.7% | 27.2% | 26.5% | 11.2% | 27.6% | 86.6% | 25.8% | 5.32% (active) | 50% | 27.9% |
| O=C1Nc2ccc(F)cc2/C1=C/c1cccc(OCc2ccccn2)c1 | 42.5% | 4.79% (active) | 54.1% | 30.7% | 28.3% | 23.4% | 24.3% | 35.5% | 44.1% | 36.3% |
| CC(C)CCSc1nc(NC2CC2)c(C#N)c(-c2ccc(C(C)C)cc2)n1 | 120% | 100% | 108% | 105% | 113% | 121% | 100% | 101% | 103% | 109% |
| CN1C(=O)/C(=C/c2ccc3ncsc3c2)NC1=NC12CC3CC(CC(O)(C3)C1)C2 | 12.2% | 11.9% | -15% (active) | 0.441% (active) | -22.7% (active) | 24.5% | 14.1% | -32.1% (active) | -17% (active) | 36.9% |
| COc1ccc(N(C)c2cc(C#N)nc3ccccc23)cc1/C=C/C(=O)NO | 16.7% | 4.1% (active) | -56.5% (active) | -73.5% (active) | -82.2% (active) | -30% (active) | -73.8% (active) | -89.6% (active) | -26.2% (active) | 2.45% (active) |
| COc1ccc(CCN2C(=O)/C(=C/c3csc(C#N)n3)SC2=S)cc1OC | -10.9% (active) | 1.08% (active) | 2.58% (active) | 95.7% | -1.04% (active) | 99.4% | 98.7% | -1.47% (active) | 13.4% | 2.13% (active) |
| COc1ccc(C(=O)NC(=S)N2CCN(c3ncnc4c3cnn4-c3ccccc3)CC2)cc1 | 79.9% | 62.7% | 57.8% | 80.2% | 49.9% | 63.8% | 57.8% | 32.3% | 54.4% | 63.1% |
| CONC[C@]1(C)C=C2C(=O)[C@](C)(O)C3(CC3)C(C)=C2[C@H]1O | 2.57% (active) | 2.9% (active) | -73.5% (active) | -33.5% (active) | -85.9% (active) | -4.06% (active) | -9.33% (active) | -80.5% (active) | -27.2% (active) | -13.5% (active) |
| CC(=O)OC[C@@]1(C)C2CC[C@]3(C)C(CC=C4C5CC(C)(C)CC[C@]5(C(=O)Nc5ccccc5)CC[C@]43C)[C@@]2(C)C[C@@H](OC(C)=O)[C@@H]1OC(C)=O (stereo not given in full) | 44.9% | 12.7% | 54.3% | 60.6% | 64.2% | 52.5% | 19.9% | 41.6% | 18.5% | 50.9% |
| O=C(c1ccc(O)cc1)C1[C@H](c2ccc(Br)cc2)[C@@H](c2ccccc2)NC12C(=O)Nc1ccc(Br)cc12 (stereo not given in full) | 9.58% (active) | 3.5% (active) | -49.3% (active) | -67.7% (active) | -62.9% (active) | 10.6% | -22.7% (active) | -17.8% (active) | 49.1% | 14.8% |
| COC[C@@H](CC(C)C)N=C1NC(=O)/C(=C/c2ccc3ncoc3c2)N1 | 22.6% | 14.4% | 32.5% | 12.3% | -8.35% (active) | 22% | 34.4% | -5.08% (active) | 11.5% | 41% |
